The full list was thinned out, with hits kept by preference.
mHTT CaM bind: disrupts binding of mutant huntingtin to calmodulin. AID 1671202. 190,000 tested, 3.6% active. P42858. inhibition, % at 15 µM. AlphaScreen His-mHTT/GST-CaM binding, luminescence;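 further: 0% = both proteins with DMSO and 100% = one protein alone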
Target sequence (P42858 whole entry, looked up, stated change not applied): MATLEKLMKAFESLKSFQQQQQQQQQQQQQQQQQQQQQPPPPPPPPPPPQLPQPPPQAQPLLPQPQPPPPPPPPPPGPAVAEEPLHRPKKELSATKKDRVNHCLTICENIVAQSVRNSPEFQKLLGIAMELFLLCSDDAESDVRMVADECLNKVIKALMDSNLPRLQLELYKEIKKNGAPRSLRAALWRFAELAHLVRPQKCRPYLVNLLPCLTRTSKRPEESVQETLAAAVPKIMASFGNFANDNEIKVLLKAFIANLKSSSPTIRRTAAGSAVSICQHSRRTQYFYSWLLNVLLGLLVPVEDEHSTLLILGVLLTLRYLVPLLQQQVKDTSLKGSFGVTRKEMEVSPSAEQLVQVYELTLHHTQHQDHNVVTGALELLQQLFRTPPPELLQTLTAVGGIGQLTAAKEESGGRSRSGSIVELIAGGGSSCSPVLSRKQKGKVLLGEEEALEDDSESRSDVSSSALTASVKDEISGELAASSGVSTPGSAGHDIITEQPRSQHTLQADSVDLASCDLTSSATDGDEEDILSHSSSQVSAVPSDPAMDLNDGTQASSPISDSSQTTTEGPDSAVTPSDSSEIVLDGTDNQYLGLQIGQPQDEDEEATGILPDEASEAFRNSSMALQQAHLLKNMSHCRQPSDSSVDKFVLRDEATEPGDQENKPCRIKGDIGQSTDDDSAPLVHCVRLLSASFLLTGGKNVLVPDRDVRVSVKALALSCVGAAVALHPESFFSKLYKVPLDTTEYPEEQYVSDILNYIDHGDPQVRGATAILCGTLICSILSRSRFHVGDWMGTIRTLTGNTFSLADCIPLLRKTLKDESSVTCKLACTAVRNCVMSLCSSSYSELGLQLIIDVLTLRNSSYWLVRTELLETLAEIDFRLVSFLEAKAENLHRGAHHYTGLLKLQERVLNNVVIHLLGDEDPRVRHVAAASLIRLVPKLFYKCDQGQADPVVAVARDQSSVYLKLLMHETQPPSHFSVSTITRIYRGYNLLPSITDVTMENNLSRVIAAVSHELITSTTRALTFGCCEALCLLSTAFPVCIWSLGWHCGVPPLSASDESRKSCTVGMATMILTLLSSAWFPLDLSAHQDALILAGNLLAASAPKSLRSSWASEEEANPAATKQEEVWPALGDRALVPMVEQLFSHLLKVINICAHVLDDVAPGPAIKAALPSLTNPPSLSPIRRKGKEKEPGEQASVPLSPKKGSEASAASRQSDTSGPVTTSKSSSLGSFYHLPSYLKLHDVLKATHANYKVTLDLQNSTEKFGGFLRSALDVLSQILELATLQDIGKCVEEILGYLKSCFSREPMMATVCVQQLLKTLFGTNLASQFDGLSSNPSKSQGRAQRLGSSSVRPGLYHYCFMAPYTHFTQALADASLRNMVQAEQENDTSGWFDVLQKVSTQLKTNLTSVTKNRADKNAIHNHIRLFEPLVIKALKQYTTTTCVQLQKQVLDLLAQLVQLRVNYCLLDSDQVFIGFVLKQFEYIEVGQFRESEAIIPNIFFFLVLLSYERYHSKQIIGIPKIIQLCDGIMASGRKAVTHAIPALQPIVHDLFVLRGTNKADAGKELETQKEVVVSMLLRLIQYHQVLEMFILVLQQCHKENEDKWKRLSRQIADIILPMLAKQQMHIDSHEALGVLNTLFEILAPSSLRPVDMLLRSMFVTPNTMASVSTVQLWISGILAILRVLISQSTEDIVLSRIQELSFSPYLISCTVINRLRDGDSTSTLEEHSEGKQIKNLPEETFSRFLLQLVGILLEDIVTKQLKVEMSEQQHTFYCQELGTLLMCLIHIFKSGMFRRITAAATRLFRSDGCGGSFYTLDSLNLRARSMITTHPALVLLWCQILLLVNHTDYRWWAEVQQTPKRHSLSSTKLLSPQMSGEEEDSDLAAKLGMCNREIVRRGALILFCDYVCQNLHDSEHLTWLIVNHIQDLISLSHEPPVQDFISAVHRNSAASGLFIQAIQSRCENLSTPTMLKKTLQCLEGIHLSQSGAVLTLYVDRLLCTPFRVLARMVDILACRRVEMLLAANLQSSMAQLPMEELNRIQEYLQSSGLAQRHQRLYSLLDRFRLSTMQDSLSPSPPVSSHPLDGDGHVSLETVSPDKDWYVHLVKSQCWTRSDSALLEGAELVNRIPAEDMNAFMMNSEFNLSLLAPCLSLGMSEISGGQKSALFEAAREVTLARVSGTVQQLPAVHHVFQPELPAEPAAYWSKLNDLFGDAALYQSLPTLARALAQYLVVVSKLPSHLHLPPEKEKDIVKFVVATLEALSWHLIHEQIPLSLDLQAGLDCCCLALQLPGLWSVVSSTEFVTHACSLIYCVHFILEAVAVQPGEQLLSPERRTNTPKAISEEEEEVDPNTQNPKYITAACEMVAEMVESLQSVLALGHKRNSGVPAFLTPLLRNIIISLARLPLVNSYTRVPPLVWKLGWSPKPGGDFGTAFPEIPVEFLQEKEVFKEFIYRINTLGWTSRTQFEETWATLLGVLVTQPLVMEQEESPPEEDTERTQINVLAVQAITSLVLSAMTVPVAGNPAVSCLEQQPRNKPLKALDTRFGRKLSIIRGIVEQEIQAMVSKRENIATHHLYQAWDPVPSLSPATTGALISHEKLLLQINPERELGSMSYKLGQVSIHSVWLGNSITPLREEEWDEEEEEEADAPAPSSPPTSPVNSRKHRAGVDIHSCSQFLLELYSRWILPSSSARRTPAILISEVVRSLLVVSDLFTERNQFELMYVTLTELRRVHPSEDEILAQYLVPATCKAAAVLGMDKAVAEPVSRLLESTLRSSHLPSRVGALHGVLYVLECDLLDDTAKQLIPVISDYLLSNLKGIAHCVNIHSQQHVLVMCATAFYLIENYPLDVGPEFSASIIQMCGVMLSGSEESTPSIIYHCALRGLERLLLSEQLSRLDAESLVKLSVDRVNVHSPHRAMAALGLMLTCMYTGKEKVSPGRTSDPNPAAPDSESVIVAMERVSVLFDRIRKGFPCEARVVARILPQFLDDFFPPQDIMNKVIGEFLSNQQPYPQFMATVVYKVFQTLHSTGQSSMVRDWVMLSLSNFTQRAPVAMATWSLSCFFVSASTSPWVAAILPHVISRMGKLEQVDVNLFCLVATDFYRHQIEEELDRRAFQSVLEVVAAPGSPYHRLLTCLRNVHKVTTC
Pf apPOL inh: Pf-apPOL DNA polymerase inhibition | Recombinant Pf-apPOL, molecular beacon fluorescence, 1.5 h | inhibition, % at 10 µM | 210,000 tested, 0.25% active
* = called active by the depositor; . = not tested or not shown. No stated cut-off is given here; in the data, active means inhibition above about 50%; inactive means the rest.

SMILES	mHTT CaM bind	Pf apPOL inh
O=C(NCc1ccccc1)N1CC2CCCN2c2ccccc21 (stereo unspecified)	83.3*	0.2
CN1CCN(C(=O)c2ccc(SCc3cccnc3)c([N+](=O)[O-])c2)CC1	6.0	-3.2
Cc1nc2c(c(=O)n1CC(=O)Nc1ccc(C(C)C)cc1)CCN(Cc1ccccc1)C2	12.9	-2.5
Cc1cccc(-n2cc(C3CCN(C(=O)NCc4ccco4)CC3)cn2)c1	24.3	-2.8
O=c1[nH]c2c(s1)C1c3ccccc3OC3CCCC(S2)C31 (stereo unspecified)	51.5*	-51.8
CCC(=O)N1CCN(c2ccccc2Cl)C(=O)C1C (stereo unspecified)	-2.4	-0.2
COc1ccc(C(CN)N2CCCCC2)cc1 (stereo unspecified)	-2.4	-18.8
CC(C)CC1C(=O)N(Cc2cn(CCC3OCCCO3)nn2)CCS(=O)(=O)N1Cc1ccc(-c2ccc(Cl)c(Cl)c2)cc1 (stereo unspecified)	60.4*	-4.0
O=C(COc1ccccc1[N+](=O)[O-])Nc1ccc(N2CCCC2)cc1	33.8	53.9*
O=C(NCCNC(=O)c1ccc(F)c(F)c1)c1ccc(NC(=O)c2ccc(F)cc2)cc1	69.3*	38.5
Cc1ccc2nc(C(=O)NCCN3CCCCCC3)cn2c1	50.1*	34.3
CNc1ncnc2c1C(c1cccc([N+](=O)[O-])c1)c1c(NC)ncnc1O2	13.0	75.4*
Cc1cc(Cl)ccc1OC(C)C(=O)N1CCN(c2ccc([N+](=O)[O-])cc2)CC1 (stereo unspecified)	2.7	54.8*
COCCC1CCN(C(=O)c2n[nH]c3ccccc23)CC1	5.0	6.0
Cc1nc(-c2cn(Cc3cccc(F)c3)nn2)no1	-0.1	4.0
COc1cccc(N2CCN(C(=O)c3csc(-c4cccnc4)n3)CC2)c1	19.0	-1.6
COc1cc2c(cc1OC)CN(Cc1ccc(OCc3ccccc3)c(OC)c1)CC2	100.2*	-0.3
CC(C)(C)n1nc2c(c1NC(=O)c1cccc([N+](=O)[O-])c1)CSC2	67.0*	6.5
CC1=NN(c2ccccc2)C(=O)/C1=C/c1cccc(Oc2ccccc2)c1	52.0*	3.3
COCCNC(=O)C1COC2(CCC(C)CC2)N1C(=O)c1ccc(Cl)cc1 (stereo unspecified)	-1.7	1.4
O=C1CC2C=CCc3cccc(c32)CN1Cc1cccc(F)c1 (stereo unspecified)	100.1*	-4.1
O=C(c1ccc(Sc2cccc(Cl)c2)c([N+](=O)[O-])c1)N1CCC2(CC1)OCCO2	60.0*	-7.7
CCC(=O)N(C)CC(=O)N1N=C(c2ccc(C)c(C)c2)CC1c1ccc(C)cc1 (stereo unspecified)	47.0	0.1
Cc1cc(C)c(C)c(S(=O)(=O)N2CCC(c3cc(=O)n4nccc4n3C)CC2)c1C	43.3	-3.0
O=C(c1ccc(OCC2CCCN(C(=O)C3(c4ccccc4)CC3)C2)cc1)N1CCCC1 (stereo unspecified)	23.4	8.6
SMILES	mHTT CaM bind	Pf apPOL inh
COc1cc(OC)c(OC)cc1CN1CCc2nc(N3CCN(C)CC3)ncc2C1	27.4	-3.2
COc1cccc(C2C3=C(CC(C)(C)CC3=O)NC3=C2C(=O)c2ccccc23)c1 (stereo unspecified)	58.0*	0.9
Cc1ccccc1C(=O)N1CCC2(C1)NCc1ccccc1NC2=NC(C)(C)C (stereo unspecified)	28.1	-4.2
Cc1cccc(S(=O)(=O)N2CC3CN(C(=O)C4CCCCC4)CC(C2)O3)c1	-1.1	-4.2
N#CC1=C(N)Oc2n[nH]c(-c3ccccn3)c2C1c1ccc(O)cc1 (stereo unspecified)	80.0*	-1.7
CCCCC(=O)N1CCc2c(c(C(=O)NCc3ccccc3)nn2C)C1	0.2	-9.2
Cc1cccc(CN2CCCn3nc(C(=O)NCc4ccco4)cc3C2=O)c1	-3.3	-1.2
COc1ccc(C)cc1NC(=O)c1cc(S(=O)(=O)NCc2ccc(C)cc2)ccc1F	-7.0	31.0
COc1ccc(C2C3CCCC=C3C(C#N)=C(N)C2(C#N)C#N)cc1 (stereo unspecified)	23.0	-1.3
COc1ccc(C(=O)Nc2nnc(Cc3ccc(Cl)cc3)s2)cc1[N+](=O)[O-]	1.5	3.0
COc1cccc(CNC(=O)C2CCN(c3cc(N4CCOCC4)ncn3)CC2)c1	-3.3	-6.1
CCCc1ccc(Oc2c(C)oc3c(C)c(O)ccc3c2=O)cc1	1.5	-10.7
Cn1cccc1CN1CCN(C2CCCC2)CC1	14.1	-2.1
C=CCN(c1ccccc1)S(=O)(=O)c1ccc2[nH]cc(C(=O)NCCCCCC)c(=O)c2c1	18.0	-12.3
O=C(NCc1cccc(Cl)c1)c1cc2n(n1)CCCN(Cc1ccccc1)C2=O	-6.7	0.7
Cc1ccc(C(=O)Nc2c3c(nn2C(C)(C)C)CSC3)cc1[N+](=O)[O-]	29.0	3.6
Nc1c(C(=O)Nc2ccc(Oc3ccccc3)cc2)nnn1Cc1ccccc1	11.0	-4.3
O=C(Nc1c2c(nn1-c1ccc([N+](=O)[O-])cc1)CS(=O)(=O)C2)c1ccc(Cl)c([N+](=O)[O-])c1	18.0	-1.6
